Laboratory results published in the supplement of paper PMC9262897, “Low-cost anti-mycobacterial drug discovery using engineered E. coli” (Nature Communications, 2022).
Structures can show the parent of a compound that is named as a salt. ± gives the standard deviation of the averaged measurements.

Experiments:
Test in all cases: growth (OD600 after 10 h); higher = more growth (less inhibition)
[1] = tested on: E. coli TESEC Alr+ wild-type control; details: compound 0.1 mM; raw OD600 reference: median of DMSO wells 0.241, cell-free background 0.041
Method: (§1)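 TESEC Mtb Alr E. coli, or the Alr+ wild-type control, in 384-well plates with Prestwick library compounds at 0.1 mM and 1% DMSO, across arabinose induction levels of 1E3 to 1E7 nM. Growth is read as OD600 after 10 h at 37 °C in triplicate biological replicates.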

E. coli TESEC Mtb Asd = details: compound 0.1 mM
Method: (§2)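 TESEC E. coli strains in which the native enzyme is deleted and replaced by arabinose-inducible Mtb Asd, DapB, CysH or TrpD, each grown in its selective medium. Strains were screened against the Prestwick library at 0.1 mM and 1% DMSO in 384-well format at low and high arabinose induction. Growth is read as OD600 after 10 h in triplicate.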

E. coli TESEC Mtb DapB = details: compound 0.1 mM
Method: as §2

[2] = tested on: E. coli TESEC Alr+ wild-type control; details: compound 0.1 mM; raw OD600 reference: median of DMSO wells 0.49, cell-free background 0.052
Method: (§3)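 TESEC Mtb Alr E. coli (ΔaraC ΔtolC ΔentC Δalr ΔdadX, arabinose-inducible Mtb Alr) or the Alr+ wild-type control strain, grown in defined M9-fructose medium without D-alanine in 96-well plates with Prestwick library compounds at 0.1 mM and 1% DMSO. Low Alr induction is 0.1 µM arabinose and high induction is 10 mM arabinose.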

E. coli TESEC Mtb Alr [3] = details: compound 0.1 mM
Method: as §3

E. coli TESEC Mtb Alr [4] = details: compound 0.1 mM; remark: listed apart in the source
Method: as §1

[5] = arabinose induction (level): High, raw OD600 reference: median of DMSO wells 0.331, cell-free background 0.041
[6] = arabinose induction (level): Low, raw OD600 reference: median of DMSO wells 0.417, cell-free background 0.041
[7] = arabinose induction (level): High, raw OD600 reference: median of DMSO wells […], cell-free background 0.041
[8] = arabinose induction (level): Low, raw OD600 reference: median of DMSO wells 0.227, cell-free background 0.041
[9] = arabinose 100 nM, raw OD600 reference: median of DMSO wells 0.413, cell-free background 0.052
[10] = arabinose 10000000 nM, raw OD600 reference: median of DMSO wells […], cell-free background 0.052
[11] = arabinose 1000 nM, raw OD600 reference: median of DMSO wells 0.294, cell-free background 0.041
[12] = arabinose 10000 nM, raw OD600 reference: median of DMSO wells 0.264, cell-free background 0.041
[13] = arabinose 100000 nM, raw OD600 reference: median of DMSO wells 0.201, cell-free background 0.041
[14] = arabinose 1000000 nM, raw OD600 reference: median of DMSO wells 0.193, cell-free background 0.041
[15] = arabinose 10000000 nM, raw OD600 reference: median of DMSO wells 0.146, cell-free background 0.041

Structure (SMILES)	growth [1]	growth (E. coli TESEC Mtb Asd; [5])	growth (E. coli TESEC Mtb Asd; [6])	growth (E. coli TESEC Mtb DapB; [7])	growth (E. coli TESEC Mtb DapB; [8])	growth [2]	growth (E. coli TESEC Mtb Alr [3]; [9])	growth (E. coli TESEC Mtb Alr [3]; [10])	growth (E. coli TESEC Mtb Alr [4]; [11])	growth (E. coli TESEC Mtb Alr [4]; [12])	growth (E. coli TESEC Mtb Alr [4]; [13])	growth (E. coli TESEC Mtb Alr [4]; [14])	growth (E. coli TESEC Mtb Alr [4]; [15])
CCn1cc(C(=O)O)c(=O)c2cc(F)c(N3CCNCC3)cc21 [Norfloxacin]	0.04437 ± 0.00025	0.0546 ± 0.0041	0.0626 ± 0.0092	0.0581 ± 0.00065	0.0745 ± 0.015	0.0524 ± 0.0022	0.0551 ± 0.002	0.05117 ± 0.00047					
Nc1nc2c(ncn2COCCO)c(=O)[nH]1 [Acyclovir]	0.255 ± 0.014	0.374 ± 0.016	0.416 ± 0.047	0.206 ± 0.005	0.26 ± 0.024	0.47 ± 0.04	0.413 ± 0.011	0.355 ± 0.029					
CNC(=C[N+](=O)[O-])NCCSCc1ccc(CN(C)C)o1 [Ranitidine hydrochloride]	0.235 ± 0.0096	0.323 ± 0.037	0.455 ± 0.058				0.408 ± 0.0097	0.338 ± 0.0081	0.283 ± 0.015	0.252 ± 0.0043	0.203 ± 0.0086	0.179 ± 0.0036	0.1447 ± 0.0011
Nc1nc(/C(=C/CC(=O)O)C(=O)N[C@@H]2C(=O)N3C(C(=O)O)=CCS[C@H]23)cs1 [Ceftibuten]	0.146 ± 0.0038	0.158 ± 0.0053	0.0769 ± 0.00091				0.0471 ± 0.00072	0.273 ± 0.01	0.0633 ± 0.0031	0.04393 ± 0.00032	0.141 ± 0.012	0.138 ± 0.0075	0.177 ± 0.004
CC1CS(=O)(=O)CCN1/N=C/c1ccc([N+](=O)[O-])o1 (configuration not stated) [Nifurtimox]	0.04547 ± 0.00025	0.212 ± 0.049	0.237 ± 0.017	0.188 ± 0.029	0.251 ± 0.019	0.354 ± 0.021	0.0469 ± 0.00035	0.0644 ± 0.012					
CCN1CCC[C@H]1CNC(=O)c1c(O)c(Cl)cc(Cl)c1OC [Raclopride]	0.173 ± 0.014	0.13 ± 0.013	0.133 ± 0.014	0.173 ± 0.013	0.166 ± 0.019	0.391 ± 0.075	0.395 ± 0.038	0.175 ± 0.027					
CC(=O)O[C@]1(C(C)=O)CC[C@H]2[C@@H]3C=C(C)C4=CC(=O)CC[C@@H]4[C@H]3CC[C@@]21C [Nomegestrol acetate]	0.1345 ± 0.001	0.126 ± 0.018	0.104 ± 0.0027	0.144 ± 0.014	0.129 ± 0.0045	0.14 ± 0.0081	0.229 ± 0.082	0.0935 ± 0.015					
OC(CCCN1CCCCC1)(c1ccccc1)c1ccccc1 [Diphenidol hydrochloride]	0.227 ± 0.0039	0.262 ± 0.012	0.488 ± 0.018	0.182 ± 0.018	0.221 ± 0.054	0.48 ± 0.034	0.407 ± 0.008	0.345 ± 0.0049					
CN(CCCCCCCCCCN(C)C(=O)Oc1cccc([N+](C)(C)C)c1)C(=O)Oc1cccc([N+](C)(C)C)c1 [Demecarium bromide]	0.04127 ± 0.00031	0.0473 ± 0.00079	0.047 ± 0.0013	0.0492 ± 0.00091	0.0493 ± 0.0005	0.051 ± 0.00093	0.0633 ± 0.0063	0.0536 ± 0.0014					
CC(C)[C@H](N)C(=O)OCCOCn1cnc2c(=O)nc(N)[nH]c21 [Valacyclovir hydrochloride]	0.243 ± 0.0038	0.258 ± 0.006	0.365 ± 0.054	0.179 ± 0.011	0.186 ± 0.021	0.533 ± 0.17	0.408 ± 0.0084	0.369 ± 0.0047					
COCCc1ccc(OCC(O)CNC(C)C)cc1 (racemic) [Metoprolol-(+,-) (+)-tartrate salt]	0.225 ± 0.0047	0.311 ± 0.028	0.466 ± 0.038	0.214 ± 0.031	0.236 ± 0.0073	0.494 ± 0.11	0.399 ± 0.008	0.3498 ± 0.0028					
O=C(O)CNC(=O)C(CS)Cc1ccccc1 (configuration not stated) [Thiorphan]	0.26 ± 0.0069	0.3 ± 0.069	0.382 ± 0.034	0.202 ± 0.019	0.236 ± 0.019	0.475 ± 0.036	0.409 ± 0.0074	0.348 ± 0.021					
O=C(COc1ccc(Cl)cc1)N1CCN(Cc2ccc3c(c2)OCO3)CC1 [Fipexide hydrochloride]	0.13 ± 0.0038	0.207 ± 0.039	0.214 ± 0.025	0.167 ± 0.0018	0.234 ± 0.024	0.303 ± 0.022	0.38 ± 0.029	0.168 ± 0.033					
O=C1C(=O)c2ccccc2C(O)=C1C1CCC(c2ccc(Cl)cc2)CC1 (configuration not stated) [Atovaquone]	0.171 ± 0.0064	0.271 ± 0.12	0.23 ± 0.017	0.199 ± 0.009	0.204 ± 0.015	0.545 ± 0.044	0.442 ± 0.023	0.231 ± 0.025					
COc1cccc2c1C(=O)c1c(O)c3c(c(O)c1C2=O)C[C@@](O)(C(=O)CO)C[C@@H]3O[C@H]1C[C@H](N)[C@H](O)[C@H](C)O1 [Doxorubicin hydrochloride]	0.0471 ± 0.00081	0.0664 ± 0.0059	0.0616 ± 0.0028	0.0535 ± 0.00072	0.0539 ± 0.001	0.05757 ± 0.00055	0.0599 ± 0.0035	0.0585 ± 0.00087					
COc1ccc(OC)c(C(O)CNC(=O)CN)c1 (configuration not stated) [Midodrine hydrochloride]	0.243 ± 0.0087	0.4 ± 0.017	0.505 ± 0.02	0.188 ± 0.0075	0.25 ± 0.046	0.482 ± 0.043	0.424 ± 0.0079	0.341 ± 0.008					
Clc1ccc(CCC(Cn2ccnc2)Sc2c(Cl)cccc2Cl)cc1 (configuration not stated) [Butoconazole nitrate]	0.0548 ± 0.0082	0.0629 ± 0.00052	0.0669 ± 0.0063	0.0705 ± 0.0052	0.0712 ± 0.0093	0.0876 ± 0.003	0.1 ± 0.057	0.115 ± 0.013					
C[C@@](Cc1ccc(O)c(O)c1)(NN)C(=O)O [Carbidopa]	0.225 ± 0.0049	0.283 ± 0.11	0.357 ± 0.04	0.159 ± 0.016	0.173 ± 0.018	0.499 ± 0.048	0.375 ± 0.014	0.257 ± 0.012					
O=C1OCCN1/N=C/c1ccc([N+](=O)[O-])o1 [Furazolidone]	0.0406 ± 0.0001	0.056 ± 0.0037	0.0561 ± 0.0034	0.114 ± 0.0074	0.112 ± 0.012	0.05247 ± 0.00031	0.0572 ± 0.0027	0.05093 ± 0.00032					
Cc1ccccc1OCC(O)CO (configuration not stated) [Mephenesin]	0.258 ± 0.0026	0.416 ± 0.023	0.45 ± 0.025	0.197 ± 0.0078	0.239 ± 0.02	0.494 ± 0.1	0.413 ± 0.0097	0.373 ± 0.0043					
CC[N+](CC)(CC)CCOc1cccc(OCC[N+](CC)(CC)CC)c1OCC[N+](CC)(CC)CC [Gallamine triethiodide]	0.245 ± 0.011	0.233 ± 0.013	0.368 ± 0.033	0.19 ± 0.011	0.251 ± 0.037	0.475 ± 0.062	0.4196 ± 0.0011	0.372 ± 0.017					
